The structures appear in SMILES notation. Inconclusive results are not listed. Calls of active or inactive are those of the source. Unless noted, calls come from the whole dose curve; as a rule, active = well fitted curve in the direction sought with a large enough effect; inconclusive = small, poorly fitted or top-dose-only effect, or another doubt; inactive = no such curve, though single readings can be large; an effect the other way counts as inactive or inconclusive.

The target in assay [1] is Methanococcus maripaludis chaperonin (MmCpn) (UniProt Q6LX38). The assay is described as follows: High-Throughput Screening for Modulators of Cytosolic Chaperonin Activity: MmCpn Primary Screen (AID 488978).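 Note: 50 nM MmCpn enzyme hydrolysing 30 µM ATP at 37 °C; 0% is about no effect.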 In a few lines: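 Steps: chaperonin 50 nM final; add compound, 5 min RT; start with ATP, 30 uM final; hold 10 min at 37C; add ADP Transcreener HTRF reagent, 5 min; read ex 320, em 590 and 665 nm.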

Assay [2] has as its target Transient receptor potential cation channel subfamily V member 1 (Homo sapiens) (UniProt Q8NER1). The assay is described as follows: HTS Assay for Compounds that Act as Enhancers of the Vanilloid Receptor 1 (AID 488979). Note: 0% is about no effect. In a few lines:
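TRPV1 cells loaded with Fluo-8 calcium dye; compound added and Ca2+ signal (ex 480/em 520 nm) followed 3 min, then capsaicin at EC20 added and read 2 more min to detect enhancement.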

The target in assay [3] is D(1A) dopamine receptor (Homo sapiens) (UniProt P21728). The assay is described as follows: HTS Assay for Allosteric Agonists of the Human D1 Dopamine Receptor: Primary Screen for Agonists (AID 488981). Note: 0% is about no effect. In a few lines: (§1)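 Tetracycline-induced HEK293 Trex D1 cells with forced coupling to calcium, loaded with no-wash calcium dye; kinetic fluorescence read 180 s after compound addition for agonism, then a further 180 s after an EC20 dopamine challenge for potentiation.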

The target is the same in assay [4]. The assay is described as follows: HTS Assay for Allosteric Agonists of the Human D1 Dopamine Receptor: Primary Screen for Potentiators (AID 488982). Note: 0% is about no effect. In a few lines:
as §1

Assay [5] has the same target. The assay is described as follows: HTS Assay for Allosteric Agonists of the Human D1 Dopamine Receptor: Primary Screen for Antagonists (AID 488983).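 Note: calcium flux response to an EC80 dopamine challenge measured with no-wash dye; nearly all actives have a fitted effect of over 65% in size.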 Note: potency is the fitted concentration of half-maximal effect. In a few lines:
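Tetracycline-induced HEK293 T-REx D1 line, force-coupled to calcium flux, read with no-wash calcium dye. Compound added after 10 s baseline, read 180 s for agonism, then EC80 dopamine added and read a further 180 s.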

The target in assay [6] is ATP-dependent 6-phosphofructokinase (Trypanosoma brucei brucei) (UniProt O15648). The assay is described as follows: qHTS Assay to Find Inhibitors of T. brucei phosphofructokinase: hit validation (AID 492961).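 Note: luminescence reports ADP formed as PFK phosphorylates fructose-6-phosphate with ATP; series mostly up to about 51 µM; % is set by controls: 0 for no effect and ±100 for the full control effect.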 In a few lines:
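Inhibition of parasite PFK is measured as reduced ADP formation, quantified via luciferase after ATP depletion. Assay used 0.1 mM ATP, 0.5 mM F6P, 1.25 nM enzyme, 45 min incubation.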
For orientation: qHTS replaces the single test concentration by a dilution series.

A short description of assay [7]: Validation screen for small molecules that induce genotoxicity in human embryonic kidney (HEK293T) cells expressing luciferase-tagged ELG1 (AID 493106). Note: 0% is about no effect. In a few lines:
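HEK293T cells expressing luciferase-tagged ELG1, 2,000 cells/well, exposed to compound 16 hr at 37 °C, 5% CO2. Luciferase read after ONE-Glo, 30 min at room temperature; increased signal indicates genetic stress.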

The target of assay [8] is ATPase family AAA domain-containing protein 5 (Homo sapiens) (UniProt Q96QE3). The assay is described as follows: Validation screen for small molecules that inhibit ELG1-dependent DNA repair in human embryonic kidney (HEK293T) cells expressing luciferase-tagged ELG1 (AID 493107).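 Note: cells co-treated with the DNA-damaging agent 5-fluorouridine alongside compound; series mostly up to about 46 µM; % is set by controls: 0 for no effect and ±100 for the full control effect; inhibitors lower the ELG1-luciferase luminescence signal; nearly all actives have a fitted effect of over 70% in size.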 In a few lines:
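HEK293T cells expressing luciferase-tagged ELG1, 2,000 per well, treated with 5-fluorouridine plus compound for 16 h at 37 C. ONE-Glo luminescence after 30 min at room temperature reports ELG1 reporter level.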

The target of assay [9] is Thyrotropin-releasing hormone receptor (Homo sapiens) (UniProt P34981). The assay is described as follows: qHTS for Small Molecule Agonists and Allosteric Enhancers of Human TRH Receptor: Validation Screen for Agonists (AID 493127;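 active = calcium activation more than 3 SD above the typical response in the agonist read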; note: 0% is about no effect). The conditions noted are these: TRH receptor agonist cell assay; at 2 µM; stronger effect = higher value. In a few lines: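 TRHR cells loaded with fluo-8 calcium dye; FDSS kinetic fluorescence (Ex 480/Em 530) read at 1 s/cycle after 23 nL compound addition. Agonist-mode calcium response recorded before the 10 nM TRH (EC20) addition.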

Assay [10] in a line: Nrf2 qHTS screen for inhibitors: Validation (AID 493153; active = well fitted inhibition curve with a large enough effect in the main read-out, with a control signal flat, not every such curve was filed as active). The conditions noted are these: viability change: measured here: cytotoxicity max response. In a few lines:
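A549 cells carrying ARE-firefly luciferase reporter, 5000 cells/well in 5% FBS OPTI-MEM, treated with compound over a concentration series for 18-24 h at 37 C. Luciferase luminescence gave Nrf2 activity; CellTiter-Fluor fluorescence gave viability.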

Assay [11] in a line: qHTS for Inhibitors of Cell Surface uPA Generation: Validation Assay (AID 493164). Note: 0% is about no effect. In a few lines: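 RAW 264.7 cells (4000/well) were plated overnight, then exposed for 18 h at 37 C, 5% CO2 to compounds in a 7-point 1:5 titration (2.45 nM–38.3 uM final). Intracellular ATP was read by ATP-Lite luminescence.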
Assay [12] deals with Galactokinase (Homo sapiens) (UniProt P51570). The assay is described as follows: qHTS Validation Assay for Inhibitors of Human Galactokinase (GALK) (AID 493189). Note: 0% is about no effect. In a few lines: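 5 nM GALK / 100 uM galactose / 35 uM ATP, 20 mM HEPES pH8.0, 5 mM MgCl2, 60 mM NaCl, 1 mM DTT, 0.01% BSA (final). RT 1 h; Kinase-Glo Plus luminescence.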
A short description of assay [13]: Validation screen for small molecules that induce DNA re-replication in SW480 colon adenocarcinoma cells (AID 504364). Note: 0% is about no effect. In a few lines: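 SW480 cells (250/well) exposed 48 h at 37 C, 5% CO2, then Hoechst-stained 40 min. Nuclear DNA content imaged by fluorescence scanning (405 nm excitation, 500-530 nm emission); re-replication scored as increased nuclei with elevated intensity.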

Assay [14] has as its target Peptidyl-prolyl cis-trans isomerase NIMA-interacting 1 (Homo sapiens) (UniProt Q13526). The assay is described as follows: qHTS Validation Assay to Find Inhibitors of Pin1 (AID 504536; active = well fitted inhibition curve with a large enough effect in the polarisation, with a control signal flat, not every such curve was filed as active; the % refers to the polarisation;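 note: 0% = full Pin1 enzyme wells and -100% = no-enzyme wells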). In a few lines:
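Fluorescence polarization competition: compounds (titration) displace HiFluor-488-labeled Pin1-1b peptide from Pin1 (0.3 uM final) in pH 7.5 HEPES buffer with DTT, 10 min at room temperature; %Activity normalized to no-enzyme wells, curves fitted.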

Assay [15] addresses Phosphoglycerate kinase, glycosomal (Trypanosoma brucei brucei) (UniProt P07378). The assay is described as follows: qHTS Validation Assay to Find Inhibitors of Phosphoglycerate Kinase (AID 504547).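 Note: control wells lack PGK and mark full inhibition.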 In a few lines:
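PGK activity was coupled to GAPDH (100nM final), which generates the unstable substrate 1,3-bisphosphoglycerate in-well. Reactions ran 60 minutes at room temperature in 100mM TEA pH 7.6, 5mM MgCl2, 0.01% Tween-20, then Kinase-Glo Plus luminescence was read.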

The target of assay [16] is phosphoglycerate mutase (Leishmania major) (UniProt Q4Q090). The assay is described as follows: qHTS Validation Assay to Find Inhibitors of Phosphoglycerate Mutase (AID 504548).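 Note: end-point luminescence from Kinase-GloPlus after the PGAM reaction; series mostly up to about 58 µM; % is set by controls: 0 for no effect and ±100 for the full control effect.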 In a few lines: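 L. major PGAM (1.25nM final) was added to substrate buffer and pinned compound, incubated 45 minutes at room temperature, then Kinase-GloPlus added; luminescence read after 10 minutes. Buffer: 100 mM TEA pH 7.6, 5 mM MgCl2, 0.01% Tween-20.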

Assay [17] deals with Ubiquitin carboxyl-terminal hydrolase 1 (Homo sapiens) (UniProt O94782). The assay is described as follows: Inhibitors of USP1/UAF1: Pilot qHTS (AID 504865).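 Note: rhodamine fluorescence freed from ubiquitin-rhodamine substrate followed over time; top concentration of the series differs between compounds; % is set by controls: 0 for no effect and ±100 for the full control effect; nearly all actives have a fitted effect of over 35% in size.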 In a few lines:
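In 50mM HEPES pH 7.8 containing 0.5mM EDTA, 1mM TCEP, 0.1 mg/ml BSA and 0.01% Tween-20, 1nM USP1/UAF1 is exposed to compound for 15 min, then Ub-Rho (150nM final) is added and fluorescence is read over time.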

Assay [18] in a line: qHTS for Inhibitors of ATXN expression: Validation of Cytotoxic Assay (AID 588349). Note: % is set by controls: 0 for no effect and ±100 for the full control effect. In a few lines: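 HEK293 cells treated with titrated compound for 72 hr at 37 degrees C; viability read as intracellular ATP by CellTiter Glo luminescence.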
Assay [19] concerns the target Thyrotropin receptor (Homo sapiens) (UniProt P16473). The assay is described as follows: qHTS Assay for Antagonists of the Thyroid Stimulating Hormone Receptor (AID 488980). Note: series mostly up to about 58 µM; 0% is about no effect. In a few lines:
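Readout is cAMP by HTRF competition between cellular cAMP and cAMP-d2 for a cryptate-labelled antibody. Antagonism was assessed in TSHR-transfected HEK293 cells stimulated with 4 nM TSH (EC80, final) in the presence of RO 20-1724.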

Sequence of Thyrotropin receptor (Homo sapiens) (P16473 whole entry, looked up): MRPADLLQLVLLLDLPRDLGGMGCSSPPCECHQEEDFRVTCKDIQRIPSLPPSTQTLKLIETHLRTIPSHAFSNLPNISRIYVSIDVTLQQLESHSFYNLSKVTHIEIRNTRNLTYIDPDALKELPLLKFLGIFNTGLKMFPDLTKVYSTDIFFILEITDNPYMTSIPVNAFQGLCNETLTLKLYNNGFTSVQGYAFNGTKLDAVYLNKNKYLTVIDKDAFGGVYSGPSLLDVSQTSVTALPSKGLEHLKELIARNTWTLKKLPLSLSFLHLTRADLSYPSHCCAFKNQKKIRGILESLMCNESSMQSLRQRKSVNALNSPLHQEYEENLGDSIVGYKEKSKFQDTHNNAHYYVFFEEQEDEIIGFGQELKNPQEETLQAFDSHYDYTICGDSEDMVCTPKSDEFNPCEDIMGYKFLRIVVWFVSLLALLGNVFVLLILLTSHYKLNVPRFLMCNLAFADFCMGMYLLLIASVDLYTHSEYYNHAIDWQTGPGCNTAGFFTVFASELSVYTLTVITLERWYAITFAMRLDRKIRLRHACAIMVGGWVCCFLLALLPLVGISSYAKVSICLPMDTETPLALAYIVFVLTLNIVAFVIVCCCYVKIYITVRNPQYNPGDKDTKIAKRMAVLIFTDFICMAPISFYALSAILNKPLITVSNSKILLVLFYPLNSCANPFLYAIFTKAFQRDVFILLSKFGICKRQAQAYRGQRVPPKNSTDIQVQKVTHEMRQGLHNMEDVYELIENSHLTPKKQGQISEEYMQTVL
Sequence of Transient receptor potential cation channel subfamily V member 1 (Homo sapiens) (Q8NER1 whole entry, looked up): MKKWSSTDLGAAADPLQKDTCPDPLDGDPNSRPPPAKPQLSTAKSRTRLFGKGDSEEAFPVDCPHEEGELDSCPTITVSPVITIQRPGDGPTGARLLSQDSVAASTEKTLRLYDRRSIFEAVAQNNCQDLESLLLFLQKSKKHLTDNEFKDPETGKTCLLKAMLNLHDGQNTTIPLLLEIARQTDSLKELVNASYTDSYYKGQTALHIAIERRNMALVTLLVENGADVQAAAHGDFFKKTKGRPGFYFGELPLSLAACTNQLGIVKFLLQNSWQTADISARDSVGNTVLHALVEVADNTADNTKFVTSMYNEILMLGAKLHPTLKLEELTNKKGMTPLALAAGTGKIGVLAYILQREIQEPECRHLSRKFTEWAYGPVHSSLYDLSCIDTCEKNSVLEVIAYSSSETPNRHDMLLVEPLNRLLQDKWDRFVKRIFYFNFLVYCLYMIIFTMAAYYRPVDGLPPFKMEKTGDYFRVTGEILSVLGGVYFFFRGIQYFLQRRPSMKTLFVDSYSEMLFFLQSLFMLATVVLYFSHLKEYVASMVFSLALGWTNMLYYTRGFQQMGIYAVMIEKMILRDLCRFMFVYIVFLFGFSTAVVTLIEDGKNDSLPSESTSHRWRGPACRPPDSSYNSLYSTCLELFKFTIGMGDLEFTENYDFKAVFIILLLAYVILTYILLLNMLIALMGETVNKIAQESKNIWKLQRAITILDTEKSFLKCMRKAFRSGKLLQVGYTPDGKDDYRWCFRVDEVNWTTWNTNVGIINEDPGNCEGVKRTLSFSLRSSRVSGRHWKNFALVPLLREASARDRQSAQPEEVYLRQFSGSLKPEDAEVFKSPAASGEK
Sequence of Phosphoglycerate kinase, glycosomal (Trypanosoma brucei brucei) (P07378 whole entry, looked up): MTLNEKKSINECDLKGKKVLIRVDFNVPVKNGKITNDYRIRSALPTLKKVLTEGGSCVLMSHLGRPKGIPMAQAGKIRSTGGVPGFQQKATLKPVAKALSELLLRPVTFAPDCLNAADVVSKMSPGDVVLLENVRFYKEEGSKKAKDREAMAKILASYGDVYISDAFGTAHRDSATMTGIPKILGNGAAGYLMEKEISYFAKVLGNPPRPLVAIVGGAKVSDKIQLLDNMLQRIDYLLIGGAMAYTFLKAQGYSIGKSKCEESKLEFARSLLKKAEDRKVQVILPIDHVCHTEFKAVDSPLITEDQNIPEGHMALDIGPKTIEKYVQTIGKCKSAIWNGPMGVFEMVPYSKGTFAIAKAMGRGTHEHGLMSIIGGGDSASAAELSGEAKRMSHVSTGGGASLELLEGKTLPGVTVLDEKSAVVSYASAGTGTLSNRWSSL
Sequence of Methanococcus maripaludis chaperonin (MmCpn) (Q6LX38 1-543): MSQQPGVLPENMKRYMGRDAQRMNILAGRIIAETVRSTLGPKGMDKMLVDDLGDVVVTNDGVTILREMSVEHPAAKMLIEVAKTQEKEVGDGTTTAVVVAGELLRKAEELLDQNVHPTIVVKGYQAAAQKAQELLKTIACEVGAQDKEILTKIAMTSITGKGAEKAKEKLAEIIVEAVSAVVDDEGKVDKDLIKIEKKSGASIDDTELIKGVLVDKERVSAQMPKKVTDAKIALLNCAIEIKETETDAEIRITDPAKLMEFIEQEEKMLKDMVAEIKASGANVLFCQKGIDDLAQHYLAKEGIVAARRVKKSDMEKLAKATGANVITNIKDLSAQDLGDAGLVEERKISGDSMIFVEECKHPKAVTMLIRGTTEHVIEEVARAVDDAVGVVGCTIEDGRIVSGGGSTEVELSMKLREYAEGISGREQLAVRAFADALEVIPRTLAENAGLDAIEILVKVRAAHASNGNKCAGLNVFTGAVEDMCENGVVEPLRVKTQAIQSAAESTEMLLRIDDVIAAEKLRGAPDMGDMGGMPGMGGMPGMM
Sequence of Ubiquitin carboxyl-terminal hydrolase 1 (Homo sapiens) (O94782 whole entry, looked up): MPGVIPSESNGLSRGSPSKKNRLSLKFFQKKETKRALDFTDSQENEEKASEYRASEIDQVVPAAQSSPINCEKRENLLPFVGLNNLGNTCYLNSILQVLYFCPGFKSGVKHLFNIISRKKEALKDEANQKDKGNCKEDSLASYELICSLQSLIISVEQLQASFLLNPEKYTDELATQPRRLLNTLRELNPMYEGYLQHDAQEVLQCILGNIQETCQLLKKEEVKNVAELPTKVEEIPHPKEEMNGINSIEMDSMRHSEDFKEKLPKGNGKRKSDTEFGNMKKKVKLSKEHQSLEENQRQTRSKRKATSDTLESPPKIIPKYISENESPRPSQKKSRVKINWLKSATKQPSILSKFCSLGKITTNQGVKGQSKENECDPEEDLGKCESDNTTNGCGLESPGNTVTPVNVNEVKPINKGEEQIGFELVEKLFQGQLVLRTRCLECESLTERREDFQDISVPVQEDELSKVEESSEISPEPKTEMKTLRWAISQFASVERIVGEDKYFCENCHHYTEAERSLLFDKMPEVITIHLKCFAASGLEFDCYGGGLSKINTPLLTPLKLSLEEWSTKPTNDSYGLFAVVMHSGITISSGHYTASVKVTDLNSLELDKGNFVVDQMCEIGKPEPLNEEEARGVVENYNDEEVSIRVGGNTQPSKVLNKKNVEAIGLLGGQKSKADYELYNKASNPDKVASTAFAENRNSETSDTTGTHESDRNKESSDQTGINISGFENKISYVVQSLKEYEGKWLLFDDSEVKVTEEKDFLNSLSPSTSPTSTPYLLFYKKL
Sequence of ATP-dependent 6-phosphofructokinase (Trypanosoma brucei brucei) (O15648 whole entry, looked up): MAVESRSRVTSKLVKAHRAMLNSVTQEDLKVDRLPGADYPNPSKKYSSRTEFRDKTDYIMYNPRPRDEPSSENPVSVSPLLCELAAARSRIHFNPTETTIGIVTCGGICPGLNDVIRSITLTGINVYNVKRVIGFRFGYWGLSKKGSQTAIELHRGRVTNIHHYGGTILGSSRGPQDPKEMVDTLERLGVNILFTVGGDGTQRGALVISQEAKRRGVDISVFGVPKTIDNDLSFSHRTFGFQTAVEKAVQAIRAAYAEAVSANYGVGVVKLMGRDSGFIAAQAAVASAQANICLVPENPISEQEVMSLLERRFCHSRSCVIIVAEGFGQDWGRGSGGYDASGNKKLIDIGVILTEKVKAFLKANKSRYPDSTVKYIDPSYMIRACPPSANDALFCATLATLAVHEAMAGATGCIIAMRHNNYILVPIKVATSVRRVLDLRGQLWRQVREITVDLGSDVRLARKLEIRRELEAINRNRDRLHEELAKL
Sequence of D(1A) dopamine receptor (Homo sapiens) (P21728 whole entry, looked up): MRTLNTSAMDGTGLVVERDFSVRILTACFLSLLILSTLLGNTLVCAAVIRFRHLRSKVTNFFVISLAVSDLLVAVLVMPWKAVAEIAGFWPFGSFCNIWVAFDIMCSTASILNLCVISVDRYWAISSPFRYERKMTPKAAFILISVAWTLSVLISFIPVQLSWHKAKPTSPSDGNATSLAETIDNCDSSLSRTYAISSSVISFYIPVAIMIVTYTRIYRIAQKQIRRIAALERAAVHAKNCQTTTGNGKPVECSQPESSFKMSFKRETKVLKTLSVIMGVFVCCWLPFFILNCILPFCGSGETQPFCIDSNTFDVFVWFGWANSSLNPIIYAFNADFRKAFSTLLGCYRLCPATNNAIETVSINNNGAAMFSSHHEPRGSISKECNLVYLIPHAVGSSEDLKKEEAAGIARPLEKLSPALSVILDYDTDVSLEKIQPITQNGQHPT
Sequence of Peptidyl-prolyl cis-trans isomerase NIMA-interacting 1 (Homo sapiens) (Q13526 whole entry, looked up): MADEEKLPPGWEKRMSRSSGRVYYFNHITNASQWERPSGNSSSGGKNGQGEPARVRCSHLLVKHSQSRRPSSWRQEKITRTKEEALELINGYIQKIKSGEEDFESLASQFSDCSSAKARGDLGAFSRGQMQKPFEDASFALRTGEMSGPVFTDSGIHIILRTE
Sequence of phosphoglycerate mutase (Leishmania major) (Q4Q090 1-553): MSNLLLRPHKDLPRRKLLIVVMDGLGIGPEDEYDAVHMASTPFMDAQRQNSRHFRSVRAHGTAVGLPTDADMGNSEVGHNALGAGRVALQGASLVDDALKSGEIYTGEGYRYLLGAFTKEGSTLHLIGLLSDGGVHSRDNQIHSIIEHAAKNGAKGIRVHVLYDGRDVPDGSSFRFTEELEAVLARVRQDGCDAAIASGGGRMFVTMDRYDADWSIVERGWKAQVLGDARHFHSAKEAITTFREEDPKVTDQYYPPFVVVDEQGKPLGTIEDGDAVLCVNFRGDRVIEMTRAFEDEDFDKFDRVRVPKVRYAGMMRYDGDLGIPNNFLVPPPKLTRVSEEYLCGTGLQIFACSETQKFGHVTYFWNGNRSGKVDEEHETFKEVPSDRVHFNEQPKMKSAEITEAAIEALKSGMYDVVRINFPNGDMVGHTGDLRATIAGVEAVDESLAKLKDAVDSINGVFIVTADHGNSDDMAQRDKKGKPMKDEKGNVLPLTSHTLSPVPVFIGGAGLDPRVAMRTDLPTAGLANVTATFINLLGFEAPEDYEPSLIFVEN

With `NCCS`, the molecule was classed as inactive in [1], in assay [2], in assay [3], in assay [4], in assay [6] and in assay [8]. Moreover, the molecule was called inactive in assay [10], in assay [11], in assay [12], in assay [13], in assay [14] and in [15]. The call in assay [16] was inactive. The Potency entry in [5], in [7], in assay [17] and in assay [18] was “inactive” throughout. Moreover, the activation in [9] is 1.25% (inactive). Moreover, the viability change in assay [10] is -10.7%.

Take `COC(=O)[C@@H]1[C@H]2C[C@H]3c4[nH]c5ccccc5c4CCN3C[C@@H]2CC[C@@H]1O`: the call in assay [1], in assay [2], in assay [19], in assay [3], in [4] and in [8] was inactive. The outcome in [10], in [11], in [12], in [13], in [14] and in assay [15] was inactive. The outcome in [16] was inactive. Moreover, the Potency in assay [5] is 17.8 µM (active). Further, the Potency result in assay [7], in assay [17] and in assay [18] was “inactive” throughout. Besides, the activation in [9] was 0.625% (inactive). Also, in assay [10], the viability change was 2.98%.

Regarding `Clc1ccc(Cn2c(CN3CCCC3)nc3ccccc32)cc1`, the molecule was called inactive in assay [1], in assay [2], in assay [19], in [3], in assay [4] and in [6]. Moreover, the call in [8], in assay [10], in [11], in assay [12], in assay [13] and in assay [14] was inactive. For the same molecule, the outcome in assay [15] and in [16] was inactive. Moreover, the Potency entry in assay [5], in [7] and in assay [18] was “inactive” each time. The activation in assay [9] is -8.12% (inactive). In addition, the viability change in assay [10] was determined as 1.98%.

On to `CC(=O)CCCCn1c(=O)c2c(ncn2C)n(C)c1=O`, for which the outcome in assay [1], in [2], in [19], in [3], in assay [4] and in assay [6] was inactive. Besides, the molecule was classed as inactive in [10], in assay [11], in assay [12], in [13], in assay [14] and in assay [15]. In addition, the molecule was classed as inactive in assay [16]. The Potency entry in assay [5], in assay [7], in assay [17] and in assay [18] was “inactive” throughout. Also, the activation in [9] was -2.31% (inactive). Further, the viability change in assay [10] is -8.24%.

(Values after PubChem BioAssay (NCATS).)
